Laboratory results: PubChem BioAssay (NCI)
Compounds without any hit were thinned out: in the full panel of roughly 83,000, 20% have a hit.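 Cells were grown in 96-well plates and exposed to the test compound at a single concentration for 48 hours; results are reported as percent growth, with values below 10 considered active.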 A number with no mark means an inactive call. The source made the active and inactive calls.

Tests used:
Experiment in all cases: NCI-60 one-dose screen, 48 h (100 = growth as untreated, 0 = no growth, -100 = all killed)
Details in all cases: 10 µM unless noted
SK-MEL-2 melanoma = tested on: SK-MEL-2 melanoma
SN12C renal = tested on: SN12C renal
UO-31 renal = tested on: UO-31 renal
TK-10 renal = tested on: TK-10 renal
ACHN renal = tested on: ACHN renal
CAKI-1 renal = tested on: CAKI-1 renal
A498 renal = tested on: A498 renal
CCRF-CEM leukemia = tested on: CCRF-CEM leukemia
MOLT-4 leukemia = tested on: MOLT-4 leukemia
SR leukemia = tested on: SR leukemia
RPMI-8226 leukemia = tested on: RPMI-8226 leukemia
OVCAR-8 ovarian = tested on: OVCAR-8 ovarian
OVCAR-5 ovarian = tested on: OVCAR-5 ovarian
OVCAR-4 ovarian = tested on: OVCAR-4 ovarian
SK-OV-3 ovarian = tested on: SK-OV-3 ovarian
IGROV1 ovarian = tested on: IGROV1 ovarian
OVCAR-3 ovarian = tested on: OVCAR-3 ovarian
HS 578T breast = tested on: HS 578T breast
NCI/ADR-RES ovarian = tested on: NCI/ADR-RES ovarian

Row | Compound | growth (SK-MEL-2 melanoma) | growth (SN12C renal) | growth (UO-31 renal) | growth (TK-10 renal) | growth (ACHN renal) | growth (CAKI-1 renal) | growth (A498 renal) | growth (CCRF-CEM leukemia) | growth (MOLT-4 leukemia) | growth (SR leukemia) | growth (RPMI-8226 leukemia) | growth (OVCAR-8 ovarian) | growth (OVCAR-5 ovarian) | growth (OVCAR-4 ovarian) | growth (SK-OV-3 ovarian) | growth (IGROV1 ovarian) | growth (OVCAR-3 ovarian) | growth (HS 578T breast) | growth (NCI/ADR-RES ovarian)
1 | COc1ccc(C(Cn2ccnc2)Sc2ccc(Cl)c(Cl)c2)cc1 (stereo not given) | 104% | 88.6% | 45.2% | 96.7% | 83.4% | 62.3% | 67.8% | 79.3% | 64.1% | 97.4% | 50.7% | 91% | 91.3% | 79.6% | 86.4% | 59.3% | 89.7% | 112% | 69.1%
2 | COc1cc(-c2ccc(-[n+]3nc(-c4ccc([N+](=O)[O-])cc4)nn3-c3ccc([N+](=O)[O-])cc3)c(OC)c2)ccc1-[n+]1nc(-c2ccc([N+](=O)[O-])cc2)nn1-c1ccc([N+](=O)[O-])cc1 | 1.62% (active) | 2.95% (active) | 6.95% (active) | -9.35% (active) | 9.61% (active) | -9.54% (active) | -22.2% (active) | 12.7% | 17.9% | 40.2% | 27.6% | 30.5% | 59.7% | 53.9% | 47.1% | 24.5% | 32% |  | 73.4%
3 | Oc1c(Cl)cc(Cl)cc1C(c1cc(Cl)cc(Cl)c1O)C(Cl)(Cl)Cl | -33.9% (active) | 0.98% (active) | -21.4% (active) | 13% | -19.7% (active) |  | -26.6% (active) | 8.74% (active) | 3.86% (active) | 9.73% (active) | -9.94% (active) | -0.45% (active) | 1.83% (active) | 20.4% | -16.7% (active) | -15.7% (active) | -7.63% (active) | -11.5% (active) | -15.7% (active)
4 | CC(C)(C)c1ccc(O)c(Br)c1 | 126% | 94.6% | 86.5% | 111% | 104% | 96.4% | 73.4% | 7.22% (active) | 112% | 106% | 85% | 103% | 98.1% | 101% | 120% |  | 99.2% | 96.4% | 100%
5 | CN(C)c1ccc(C(C#N)(c2ccccc2)c2ccc(N(C)C)cc2)cc1 | 85.2% | 14.4% | 53% | 71.8% | 49.3% | 79.4% |  | 69.3% | 68.5% | 15.9% | 14.9% | 23.4% | 106% | 83.5% | 92.5% | 83% | 72.3% | 33.2% | 73.8%
6 | CCCC[n+]1c(/C=C\c2c(OC)cc(OC)cc2OC)ccc2ccccc21 | -44.7% (active) | 3.62% (active) | 1.45% (active) | -12.7% (active) | 9.92% (active) | -41.6% (active) | -23.4% (active) | 1.26% (active) | -22.5% (active) | -34.6% (active) | -25.6% (active) | -27.7% (active) | 24.3% | 9.07% (active) | -14.3% (active) | 9.69% (active) |  | 16.4% | 76.8%
7 | CCCCCCCCCCCC1=NCCCN1CCCC | 107% | 98.4% | 84.3% | 108% | 104% | 111% |  | 87.4% | 92% | 57.6% | 93.4% | 101% | 93.4% | 101% | 102% | 105% |  | 112% | 96.8%
8 | CC(C)c1ccc(Nc2n[nH]c(=S)s2)cc1 | 111% | 98.2% | 83.7% | 93.1% | 106% | 114% | 94.6% |  | 97.6% | 101% | 108% | 102% | 119% | 104% | 106% | 106% | 98.9% | 116% | 102%
9 | O=C(c1ccccc1)N(CCCl)C(=O)N(CCCl)C(=O)c1ccccc1 | 93.5% | 94.1% | 82.4% | 103% | 94.1% | 97.3% | 96.6% | 100% | 86.3% | 94.4% | 101% | 98.5% | 91% | 105% | 104% | 103% | 107% | 110% | 91.8%
10 | CC(C)(C)CC(C)(C)c1ccc(OCCOCCSC(=N)N)cc1 | 85% | 55% | 53.2% |  | 33.5% | 65.3% | 75.3% | 0.0306% (active) | 14.4% | -24.4% (active) | -43.6% (active) | 58.5% | 73.6% | 33% | 55.9% | 54.9% | 25.3% | 33.9% | 45.5%
11 | CCCCCCCCCCCCN1C(C)=CS/C1=C\C=C\c1scc(C)[n+]1CCCCCCCCCCCC | 1.51% (active) | 18.2% | 62.6% | 11.9% | 38.6% | 27.5% |  | 20% | 11.1% | -4.71% (active) | -11.3% (active) | -8.26% (active) | 61% | 34.2% | 50.3% | 42.8% |  | 76.6% | 68%
12 | S=C1SCN(Cc2cccs2)CN1Cc1cccs1 | 99% | 98.7% | 88.8% | 90.7% | 105% | 99.4% | 95.7% | 70.9% | 100% | 59.3% | 58% | 104% | 98.8% | 94.4% | 108% |  | 111% | 91.1% | 108%
13 | CCCCCCCCCCCCCCCCSC(=NCC)NCC | -21.6% (active) | 18.6% | -13.2% (active) | 50.7% | -21.6% (active) | -25.9% (active) | 67.4% | -48.9% (active) | -47.7% (active) | -43.3% (active) | -43.3% (active) | -15.4% (active) | 44.5% | 2% (active) | 72.1% | -89.3% (active) | -18.1% (active) | 66.1% | 25.4%
14 | CCCCCCN(CCCCCC)CCCNc1nccc2ccccc12 | 21.4% | 18.7% | 15.2% | 39.8% | 19.2% | 21.4% |  | 12.4% | 11.8% | -9.78% (active) | -22.8% (active) | 12% | 38.1% | 23.4% | 41.9% | 12.5% | -6.31% (active) | 12.4% | 19.4%
15 | CCOc1ccc2c(c1)/C(=C\C=C\C1CC(C)C3CC(OCC)CCC3N1CC)CC(C)N2CC (stereo not given) | -54.6% (active) | 6.7% (active) | 0.241% (active) |  | 12% | 17.9% | 15% | -40.3% (active) | -42.5% (active) | -47.6% (active) | -52.2% (active) | 6.8% (active) | 33.6% | 15.4% | 14.9% | 32.4% | 8.69% (active) | 63.6% | 60.8%
16 | Nc1ccc(Oc2ccccc2)c(Cl)c1 | 105% | 107% | 72.1% | 96.1% | 101% | 100% | 57.5% | 102% | 97.9% | 92.1% | 101% | 95% | 83.9% |  | 91.6% | 112% | 113% | 91.7% | 114%
17 | O=[N+]([O-])c1ccc(N2CCN(Cc3ccccc3)CC2)c2c1no[n+]2[O-] | 64.8% | 19.1% | -78.1% (active) | -15.7% (active) | -91.6% (active) | 15.3% | 47.6% | -31.6% (active) | -29.8% (active) | -47.7% (active) | -15.1% (active) | 0.836% (active) | 26.5% | -50.2% (active) | 58.4% | -42% (active) | -53.7% (active) | 30.5% | 24.5%
18 | Oc1ccc(Br)cc1Sc1cc(Br)ccc1O | 54.4% | 23.9% | 32.9% | 115% | 47.8% | 99.7% |  | 34.3% | 40.4% | 41.4% | 4.14% (active) | 51.4% | 105% | 37.3% | 98.3% | 81.5% | 28.9% |  | 31.4%
